Measurements reported in paper PMC5540273 (PLoS ONE, 2017).

How the values were obtained:
Conditions in all cases: concentration: 1 μM, replicates: in singlicate; n = 1
[1] = tested on: EPHA2
[2] = tested on: EPHA3
[3] = tested on: EPHA4
[4] = tested on: EPHA5
[5] = tested on: EPHA6
[6] = tested on: EPHA7
[7] = tested on: EPHA8
[8] = tested on: EPHB1
[9] = tested on: EPHB2
[10] = tested on: EPHB3
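Further: KINOMEscan kinase panel screen.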

| SMILES | %Inh [1] | %Inh [2] | %Inh [3] | %Inh [4] | %Inh [5] | %Inh [6] | %Inh [7] | %Inh [8] | %Inh [9] | %Inh [10] |
| --- | --- | --- | --- | --- | --- | --- | --- | --- | --- | --- |
| CC(=O)c1c(C)c2cnc(Nc3ccc(N4CCNCC4)cn3)nc2n(C2CCCC2)c1=O | 16% | 0% | 0% | 0% | 0% | 0% | 0% | 0% | 0% | 3% |
| CS(=O)(=O)CCNCc1nc(-c2ccc3ncnc(Nc4ccc(OCc5ccccc5)c(Cl)c4)c3c2)cs1.Cl [GW582764] | 10% | 0% | 0% | 0% | 7% | 0% | 8% | 0% | 0% | 11% |
| CC(C)c1ccc(O)cc1Nc1ccnc2ccc(C(F)(F)F)cc12 [GW482059] | 0% | 0% | 19% | 0% | 20% | 0% | 3% | 9% | 0% | 13% |
| CNC(=O)c1ccc(C)c(-n2c(C)cc(OCc3ccc(F)cc3F)c(Br)c2=O)c1 | 0% | 0% | 0% | 0% | 0% | 0% | 0% | 0% | 6% | 0% |
| COc1ccc(CSc2nnc(-c3ccc4c(c3)CCO4)o2)cc1 | 0% | 1% | 18% | 0% | 6% | 0% | 0% | 0% | 0% | 12% |
| COc1ccc(Nc2nccc(N3CCC(NC(=O)C(C)c4ccc(Cl)cc4)C3)n2)cc1 (centres unmarked) [GSK1379735] | 25% | 9% | 14% | 0% | 11% | 18% | 17% | 13% | 0% | 9% |
| O=C(Nc1n[nH]c2nc(-c3ccco3)c(Br)cc12)C1CCN(Cc2ccccc2)C1.O=C(O)[C@H](O)[C@@H](O)C(=O)O (centres unmarked) [SB-742034] | 0% | 16% | 1% | 6% | 0% | 7% | 0% | 7% | 17% | 11% |
| Cc1cccc2c(-c3ccncn3)c(-c3ccc(F)cc3)nn12 [GW515532] | 0% | 0% | 2% | 0% | 21% | 0% | 13% | 1% | 0% | 2% |
| COc1ccc(Nc2nccc(-c3ccc(NC(=O)c4cc5cc(F)ccc5[nH]4)cc3)n2)cc1 [GSK1229496] | 1% | 1% | 0% | 0% | 0% | 0% | 10% | 3% | 0% | 0% |
| COc1ccc(Nc2nccc(NCCNC(=O)Nc3cc(C)ccc3C)n2)cc1 [GSK1379899] | 0% | 0% | 17% | 0% | 14% | 3% | 6% | 16% | 0% | 17% |
| O=c1cc(N2CCOCC2)nc2n(Cc3cccc(Cl)c3Cl)c3ccccc3n12 [GSK2299009] | 8% | 5% | 14% | 1% | 6% | 19% | 25% | 26% | 61% | 20% |
| CS(=O)(=O)CCNCc1nc(-c2ccc3ncnc(Nc4ccc5c(cnn5Cc5ccccc5)c4)c3c2)cs1.Cl.Cl [GW569716] | 0% | 0% | 6% | 8% | 7% | 4% | 11% | 0% | 0% | 13% |
| Fc1ccc(-c2nn3cccc(F)c3c2-c2ccncc2)cc1 [GW475620] | 12% | 2% | 15% | 13% | 38% | 0% | 4% | 8% | 0% | 31% |
| Cn1cncc1C(=O)NC1CCN(c2ccnc(Nc3ccc(F)cc3)n2)C1 (centres unmarked) [GSK1379717] | 0% | 0% | 0% | 0% | 0% | 3% | 4% | 7% | 0% | 0% |
| O=C1NC(=O)C(c2ccc(Cl)cc2)=C1Nc1cccc(Cl)c1 [SB-317651] | 8% | 0% | 0% | 1% | 0% | 0% | 0% | 0% | 20% | 0% |
| O=c1cc(N2CCOCC2)nc2n(Cc3ccccc3F)ccn12 [GSK2297428] | 21% | 0% | 5% | 0% | 0% | 3% | 9% | 5% | 0% | 7% |
| COc1cc2ncnc(Nc3cccc(Br)c3)c2cc1OC.Cl [GI230329] | 13% | 33% | 0% | 0% | 41% | 7% | 12% | 20% | 9% | 1% |
